# Tau fibril FP: blocks human tau fibril formation measured by polarization; K18 P301L tau heparin fibrillization, Alexa594 FP, 6 h; actives 0.39% (n = 280,000); Potency, µM (series often up to 57.7 µM), without a hit: top-dose activity, negative = inhibition, actives largely listed as inhibitors; P10636; note: potency is the fitted concentration of half-maximal effect; nearly all actives have a fitted effect of over 55% in size
# Target sequence (P10636 561-689 P618L limits assumed): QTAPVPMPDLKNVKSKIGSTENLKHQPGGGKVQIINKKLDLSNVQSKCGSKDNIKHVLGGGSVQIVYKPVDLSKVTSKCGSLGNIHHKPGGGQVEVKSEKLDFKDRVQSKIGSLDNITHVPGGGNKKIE
#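 Read-out: fluorescence polarization of Alexa 594-labeled tau (0.24 uM), 555 nm excitation, 632 nm emission. Mixtures held 15 uM unlabeled K18 P301L, compound and 20 uM heparin, pH 7 acetate buffer, incubated 6 hr at 37 C.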
# Tau fluor cs: counter-screen for tau fibril formation inhibitors | Potency, µM (series often up to 57.7 µM), without a hit: at the top dose activity change, negative = decrease | tau K18 P301L Alexa594 fluorescence, heparin fibrillization | actives 0.93% (n = 280,000); note: potency is the fitted concentration of half-maximal effect; nearly all actives have a fitted effect of over 55% in size
#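 Human tau K18 P301L (15 uM unlabeled, 0.24 uM Alexa 594-labeled) in 100 mM sodium acetate pH 7 with 20 uM heparin, 6 hr at 37 C. ThT 30 uM added, 1 hr ambient; Alexa 594 FP and total fluorescence read at 555/632 nm.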
# Tau fibril ThT: inhibitors of human tau fibril formation, thioflavin T binding; Potency, µM (titrated, usually from 57.4 µM), for inactives: top-dose activity, negative = inhibition, actives largely listed as inhibitors; actives 2.1% (n = 270,000); AID 1460; recombinant tau K18 P301L (four-repeat tau fragment), heparin-induced fibrillization, ThT fluorescence; P10636; note: potency is the fitted concentration of half-maximal effect; nearly all actives have a fitted effect of over 55% in size
#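 In this qHTS, human K18 P301L tau is incubated with compound and heparin for 6 hr at 37 C, and Thioflavin T fluorescence then reports fibril load.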
# FBPA coupling cs: coupling enzyme interference in Giardia aldolase counter-screen. coupling enzyme system counterscreen, AmpLite Red fluorescence. activity change, negative = inhibition, % at 58.2 µM, hits read low. actives 0.67% (n = 290,000); in the data active = activity change below about -30%
#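 First, compound is pin-transferred into glyceraldehyde-3-phosphate coupling-enzyme reagent at 57.5 uM final and held 10 min at RT. Next, substrate, coupling system and AmpLite Red are added. After 20 min RT, fluorescence (525/598 nm) is read.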
# USP1-UAF1 inh: USP1/UAF1 (human) deubiquitinase inhibition; O94782; recombinant USP1/UAF1, Ub-Rhodamine cleavage fluorescence; Potency, µM (doses to about 57.1 µM), inactives show top-dose activity change, negative = inhibition, most hits filed as inhibitors; actives 0.23% (n = 390,000); AID 743255; note: potency is the fitted concentration of half-maximal effect; nearly all actives have a fitted effect of over 60% in size
#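 High-throughput fluorogenic screen: 1nM USP1/UAF1 complex, Ub-Rho substrate 150nM final, 50mM HEPES pH 7.8 with 0.5mM EDTA, 0.1 mg/ml BSA, 1mM TCEP and 0.01% Tween-20.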
# Numbers without * were called inactive; ? = inconclusive; nt = no result given; [ ] = remark or other dose. Rows were chosen to be rich in hits. Some 2.3% of all compounds tested hit in one or more screens of this group. Unless noted, calls come from the whole dose curve; as a rule, active = well fitted curve in the direction sought with a large enough effect; inconclusive = small, poorly fitted or top-dose-only effect, or another doubt; inactive = no such curve, though single readings can be large; an effect the other way counts as inactive or inconclusive. % is set by controls: 0 for no effect and ±100 for the full control effect.
SMILES,Tau fibril FP,Tau fluor cs,Tau fibril ThT,FBPA coupling cs,USP1-UAF1 inh
Oc1ccc(/C=N/N2CCN(C3c4ccccc4-c4ccccc43)CC2)cc1O,?,13µM*[quencher],?,8,-26%
FC(F)Sc1ccc(N=C2NN=C(c3ccc4c(c3)OCCO4)CS2)cc1,1%,?,?,0,?
Cc1[nH]oc(=O)c1N=Nc1ccccc1,?,-16%,25µM*,4,-15%
Cc1ccc(Nc2nc(-c3c(C)nc4ncccn34)cs2)cc1,-5%,?,14µM*,0,-19%
N#C/C(=C/c1ccc(-c2ccccc2[N+](=O)[O-])o1)C(N)=O,-6%,-5%,-5%,-11,-14%
CCSc1nc2c([nH]c3ccccc32)c(=O)n1CC,-9%,-15%,-10%,nt,13%
CS(=O)(=O)c1ncc(Cl)c(C(=O)Nc2ccc(N3CCOCC3)cc2)n1,?,?,3.2µM*,-3,-2%
Cc1ccc(OCCn2cc(/C=N/NC(=O)c3ccncc3)c3ccccc32)cc1,5%,13µM*[quencher],-8%,-2,-27%
O=C(N/N=C/c1ccc(-c2cccc([N+](=O)[O-])c2)o1)c1ccc([N+](=O)[O-])cc1,10%,?,5.6µM*,-3,3%
O=c1c(O)c(-c2cccs2)oc2ccc(Cl)cc12,-6%,?,?,4,25µM*
COc1ccc(Nc2cc(Nc3cccc(OC)c3)ncn2)cc1,nt,nt,nt,1,-6%
COc1ccc(NCc2cc3ccccc3[nH]c2=O)cc1,-2%,-14%,?,-17,-17%
O=C(O)CC(C(=O)O)N1C(=O)/C(=C/C=C/c2ccco2)SC1=S (stereo not drawn),?,-22%,13µM*,-3,?
OC[C@@H]1[C@@H](c2ccc(F)cc2)C(c2cccc(Cl)c2)=NN1c1ccccc1,4%[81.3 µM],40µM*[quencher],?,-3,-17%
CCOc1ccc(NC(=O)CSc2nccn2-c2cccc(C)c2C)cc1,2%,-19%,-15%,nt,-36%
CCOC(=O)c1c(NC(=O)/C=C/C(=O)O)sc(C)c1-c1ccc(Cl)cc1,?,-10%,32µM*,18,?
CCCN(C(=O)C1CCN(S(=O)(=O)c2c(C)noc2/C=C/c2ccc(C)cc2)CC1)c1ccccc1F,-4%,-5%,-2%,nt,-9%
CCOc1ccc2nc3cc(N=Nc4ccc(N)nc4N)ccc3c(N)c2c1,nt,nt,nt,nt,16µM*
O=S(=O)(c1ccc(-c2cc(C(F)(F)F)on2)s1)N1CCN(c2cccc(Cl)c2)CC1,-3%,1%,10%,nt,-26%
CCN(CC)c1ccc(/C=N/O)cc1,1%,-10%,-12%,-1,-1%
Cc1nc(C)c(-c2csc(Nc3ccc(N)cc3)n2)s1,nt,nt,nt,-4,-21%
O=C(Cn1c(=O)n(Cc2nc(-c3ccccc3)no2)c(=O)c2cc3c(cc21)OCO3)Nc1ccccc1,28µM*,-27%,16%,nt,-5%
CN1CCN(C2=C(Cl)C(=O)N(c3ccc(Cl)cc3)C2=O)CC1,?,?,25µM*,2,-9%
O=[N+]([O-])c1ccc(NNC(=S)Nc2ccc(F)cc2)cc1,2%,?,13µM*,0,-11%
CCOC(=O)c1cc(S(=O)(=O)Nc2ccc(OC(F)(F)F)cc2)[nH]n1,-5%,-12%,2%,nt,-25%
SMILES,Tau fibril FP,Tau fluor cs,Tau fibril ThT,FBPA coupling cs,USP1-UAF1 inh
Cc1cc(C)c(NC(=O)CN2C(=O)CCn3nc(-c4cccn4C)cc32)c(C)c1,3%,-3%,-9%,nt,-7%
Cc1ccc(NC(=O)N2CCc3c([nH]c4ccccc34)C2c2ccccc2F)c(Cl)c1 (stereo not drawn),4%,-11%,-1%,nt,-13%
CCCCC(=O)N/N=C/c1ccc(Sc2cccc3cccnc23)o1,-10%,?,-17%,-35*,-8%
O=[N+]([O-])c1ccc(NN=Cc2ccccc2)nc1,nt,nt,nt,nt,-6%
CCOc1ccc(-c2nonc2NC(=O)c2oc3cc(C)ccc3c2C)cc1,-14%,-26%,0%,nt,5%
COc1cc(-c2ccc(N=Nc3ccc4c(S(=O)(=O)O)cc(S(=O)(=O)O)c(N)c4c3O)c(OC)c2)ccc1N=Nc1ccc2c(S(=O)(=O)O)cc(S(=O)(=O)O)c(N)c2c1O,2.8µM*,1µM*[quencher],1.6µM*,-57*,nt
O=C(N/N=C/c1sc2ccccc2c1O)c1cccc2ccccc12,-13%,?,10µM*,4,?
COc1cc(OC)c(NC(=O)c2ccc3c(c2)N(Cc2ccc(C)cc2)CCS3)cc1Cl,14%,?,-5%,nt,-20%
Cc1[nH]c2ccccc2c1CCN(Cc1cccnc1)C(=S)Nc1ccc(F)cc1,13%,?,-11%,0,-19%
CCOc1ccc(N=C2NC(=O)S/C2=C\c2ccc(Cl)cc2)cc1,-9%,-21%,?,2,-5%
CC(=O)N1CCC2(CC1)OC(=O)C(C)=C2C(=O)Nc1cccc(Cl)c1C,3%,8%,4%,nt,-24%
N#CC1=C(N)OC2=C(CCC/C2=C/c2ccoc2)C1c1ccoc1 (stereo not drawn),?,-21%,28µM*,-6,nt
O=C(Nc1ccc(OC(F)(F)F)cc1)Nc1cccnc1,-13%,-21%,6%,-1,-28%
O=C(N/N=C/c1cccnc1)c1ccccc1OCc1ccc(Br)cc1,4%,8%,-2%,-38*,-22%
COc1ccc(N2CCN(S(=O)(=O)c3ccc(CC(C)C)cc3)CC2)cc1,3%,-17%,4%,nt,-17%
CCCCOc1ccc(C(=O)NCCc2sc(-c3cccc(F)c3)nc2C)cc1,-6%,-15%,?,nt,-7%
